Source: the supplement of paper PMC10600219
Where a name gives a salt, the structure may show the parent alone. In all, about 2,800 compounds were measured (“cell viability relative to vehicle”: median about 1.1, lowest 2% from about 0.19 on). The list comes from a sample in which the lowest values are over-represented; it also holds similar structures and randomly drawn compounds.

test system: NCI-H2228 parental; experiment: cell viability relative to vehicle (fraction of vehicle); NCI-H2228 is an ALK-positive lung cancer line and DTP means drug-tolerant persister; higher = less growth inhibition; details: 100 nM; treatment time 6 days
Outline: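 NCI-H2228 parental cells and drug-tolerant persister cells were plated in 384-well plates; the persisters had been generated with 1000 nM of a targeted drug over 13 days. One day later, the 3114-agent TargetMol anti-cancer compound library was added at 100 nM, with DMSO serving as vehicle. ATP was measured 6 days after that using the CellTiter-Glo 3D Cell Viability Assay. Values are cell viability expressed relative to vehicle-treated cells.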

| Compound | cell viability |
| --- | --- |
| FC(F)(F)c1ccccc1-c1nc(NCc2cccs2)c2ccccc2n1 | 1.04 |
| CC(CCc1ccccn1)(CCc1ccccn1)C(=O)c1ccccc1 [JAK2 Inhibitor V] | 1.08 |
| COc1cc2ncnc(Nc3ccc(Oc4ccccc4)cc3C)c2cc1OC | 0.96 |
| CCc1ccc(-c2nc(CSCC(=O)NCCc3ccccc3)c(C)o2)cc1 | 1.1 |
| COc1cc(N(C)C)cc(CN(C)CCc2ccc([N+](=O)[O-])cc2)c1O [CDC25 Phosphatase Inhibitor I] | 1.05 |
| O=C(O[C@@H]1Cc2c(O)cc(O)cc2O[C@H]1c1cc(O)c(O)c(O)c1)c1cc(O)c(O)c(O)c1 [(-)-Gallocatechin gallate] | 1.07 |
| O=C1NCCSc2c1sc1ccc(O)cc21 | 1.05 |
| Cc1csc(-c2nnc(Nc3ccc(Oc4ncccc4-c4ccnc(N)n4)cc3)c3ccccc23)c1 | 0.143 |
| C[C@@H]1CCCCCCCCCCCCC(=O)C1 [Muscone] | 1.13 |
| CC(=O)NC(Cc1ccccc1)C(=O)O (stereo not drawn) [Afalanine] | 1.04 |
| COC[C@H](NC(=O)c1cnc(C)s1)C(=O)N[C@@H](COC)C(=O)N[C@@H](Cc1ccccc1)C(=O)[C@@]1(C)CO1 [Oprozomib] | 0.176 |
| CC(NC(=O)C(Cc1ccccc1)NC(=O)OCc1ccccc1)C(=O)CF (stereo not drawn) | 1.1 |
| Cn1c(=O)c(Oc2ccc(F)cc2F)cc2cnc(NC(CCO)CCO)nc21 [Pamapimod] | 1.05 |
| C[C@@H]1CC[C@@]2(NC1)O[C@H]1C[C@H]3[C@@H]4CC=C5C[C@@H](O[C@@H]6O[C@H](CO)[C@H](O)[C@H](O[C@@H]7O[C@H](CO)[C@@H](O)[C@H](O)[C@H]7O)[C@H]6O[C@@H]6O[C@@H](C)[C@H](O)[C@@H](O)[C@H]6O)CC[C@]5(C)[C@H]4CC[C@]3(C)[C@H]1[C@@H]2C [Solasonine] | 1.1 |
| Cn1cc(-c2cc3c(N4CCN(c5ncc([C@@](C)(N)c6ccc(F)cc6)cn5)CC4)ncnn3c2)cn1 [Avapritinib] | 0.846 |
| CCCC(C)NC(=O)c1ccc(Cl)c(Cl)c1 (stereo not drawn) | 1.06 |
| CC(C)C[C@H](NC(=O)CNC(=O)c1cc(Cl)ccc1Cl)B(O)O [Ixazomib] | 0.121 |
| C[C@H](NC(=O)CNC(=O)c1cccc(Cl)c1)c1ccccc1 | 1.09 |
| CC(C)C[C@H](NC(=O)CNC(=O)c1cc(Cl)ccc1Cl)B1OC(=O)C(CC(=O)O)(CC(=O)O)O1 | 0.106 |
| CCNC(=O)Nc1ccc(-c2nc(N3CCOC[C@@H]3C)c3c(n2)C(C)(C)S(=O)(=O)C3)cc1 | 0.547 |
| CCn1nc(C2CCN(C(=O)CCO)CC2)nc1-c1cnc(N)c(-c2nnc(C(C)(C)C)o2)n1 | 1.04 |
| COc1cc(OCc2cccc(-c3ccccc3)c2C)cc(OC)c1CN1CCCC[C@H]1C(=O)O [PD-1/PD-L1 inhibitor 1] | 1.09 |
| Nc1n[nH]c2cc(-c3ccc(=O)n(Cc4cccc(Cl)c4)c3)ccc12 | 1 |
| Cc1cc(-n2cccc2)c(S(C)(=O)=O)cc1C(=O)N=C(N)N [Eniporide] | 1.24 |
| Nc1nccc(Oc2ccc3c(C(=O)Nc4cccc(C(F)(F)F)c4)cccc3c2)n1 | 1.15 |
| C=C1CCC[C@]2(C)C[C@]3(O)OC(=O)C(C)=C3C[C@@H]12 [Atractylenolide III] | 1.1 |

| Compound | cell viability |
| --- | --- |
| COc1nccnc1NS(=O)(=O)c1ccc(NC(=O)/C=C/c2ccc([N+](=O)[O-])s2)cc1 [Necrosulfonamide] | 1.13 |
| O=C(COCC(=O)N1CCN(C(c2ccccc2)c2ccccc2)CC1)Nc1ccc(Cl)cc1C(=O)O [TM5275 sodium] | 0.996 |
| NCCC(=O)O [beta-Alanine] | 1.24 |
| CC(C)S(=O)(=O)c1ccc2nccc(Nc3ccc4scnc4c3)c2c1 | 1.08 |
| Nc1nc(=O)c2c([nH]1)NC[C@H](CNc1ccc(C(=O)N[C@@H](CCC(=O)O)C(=O)O)cc1)N2C=O [Calcium Levofolinate] | 1.15 |
| Nc1nc2[nH]cc(CCc3ccc(C(=O)N[C@@H](CCC(=O)O)C(=O)O)cc3)c2c(=O)[nH]1 [Pemetrexed Disodium Hydrate] | 0.187 |
| Cc1ccc2nc(N)[nH]c(=O)c2c1Sc1ccncc1 [Nolatrexed] | 1.04 |
| COc1c2c(cc3c1-c1c(cc4c(c1OC)OCO4)C[C@H](C)[C@H](C)C3)OCO2 [Schisandrin C] | 0.951 |
| N#CC(=Cc1cc(Cl)cc(Cl)c1)c1cccnc1 | 1.14 |
| CCN(CC)CCOc1ccc(Nc2nc(-c3ccccc3NC(=O)CCN3CCN(C)CC3)nc3ccccc23)cc1 | 1.15 |
| CC(C)Oc1ccc(C(=O)N[C@H](CNC(=O)CN(C)C)Cc2ccc(-c3cn4cccc([C@H](C)O)c4n3)cc2)cc1Cl | 0.15 |
| COc1ccc(-c2cc(=O)c3c(O)cc(O[C@@H]4O[C@H](CO[C@@H]5O[C@@H](C)[C@H](O)[C@@H](O)[C@H]5O)[C@@H](O)[C@H](O)[C@H]4O)cc3o2)cc1 [Linarin] | 1.02 |
| NC(=O)c1[nH]cnc1N [4-Amino-5-imidazolecarboxamide] | 1.23 |
| CCn1cc(-c2cccc(C(F)(F)F)c2)c2sc(C(=N)NC3CCS(=O)(=O)CC3)cc2c1=O | 1.1 |
| COc1ccc(C[C@H](NC(=O)[C@H](C)NC(=O)CN2CCOCC2)C(=O)N[C@@H](Cc2ccccc2)C(=O)C2(C)CO2)cc1 (stereo in doubt) | 0.878 |
| CC(C)C[C@H](NC(=O)[C@H](CCc1ccccc1)NC(=O)CN1CCOCC1)C(=O)N[C@@H](Cc1ccccc1)C(=O)N[C@@H](CC(C)C)C(=O)[C@@]1(C)CO1 [Carfilzomib] | 0.0349 |
| CC(C)c1nc(CN(C)C(=O)N[C@@H](CCN2CCOCC2)C(=O)N[C@H](CC[C@H](Cc2ccccc2)NC(=O)OCc2cncs2)Cc2ccccc2)cs1 [Cobicistat] | 1.14 |
| CC(=O)OC(CC(C)C1=C2C[C@H](O)C3[C@@]4(C)CCC(=O)C(C)(C)C4CC[C@]3(C)[C@@]2(C)CC1)C1OC1(C)C (stereo partly drawn) [Alisol B 23-acetate] | 0.99 |
| CNC(=O)[C@H](Cc1ccccc1)NC(=O)[C@H](CC(C)C)[C@H](CSc1cccs1)C(=O)NO [Batimastat] | 1.08 |
| CC(C)C[C@H](NC(=O)[C@H](Cc1ccccc1)NC(=O)c1cnccn1)B(O)O [Bortezomib] | 0.067 |
| CC(C)C[C@H](NC(=O)[C@@H](O)[C@H](N)Cc1ccccc1)C(=O)O [Ubenimex] | 1.08 |
| CC(C)C[C@H](NC(=O)[C@@H](NC(=O)c1cccc(-c2ccccc2)n1)[C@@H](C)O)B(O)O [Delanzomib] | 0.096 |
| CC(C)C[C@H](NC(=O)[C@@H](O)[C@H](N)Cc1ccccc1)C(=O)O [Bestatin hydrochloride] | 1.16 |
| CCCOc1ccc(/C=C2\SC(=O)NC2=O)cc1 | 1.11 |
| CCn1c(=Cc2cccc[n+]2CC)sc(=C2Sc3ccccc3N2C)c1=O | 1.04 |
| COc1ccc(/C=C/c2cc(O)cc(O[C@@H]3O[C@H](CO)[C@@H](O)[C@H](O)[C@H]3O)c2)cc1O [Rhaponiticin] | 1.11 |

| Compound | cell viability |
| --- | --- |
| CC(C)=CCC[C@](C)(O[C@@H]1O[C@H](CO)[C@@H](O)[C@H](O)[C@H]1O)[C@H]1CC[C@]2(C)[C@@H]1[C@H](O)C[C@@H]1[C@@]3(C)CC[C@H](O)C(C)(C)[C@@H]3[C@@H](O)C[C@]12C [Ginsenoside F1] | 1.1 |
| C=C1CC[C@@H]2[C@](C)(CO[C@@H]3O[C@H](CO)[C@@H](O)[C@H](O)[C@H]3O)CCC[C@@]2(C)[C@@H]1CCC1=CCOC1=O [Neoandrographolide] | 1.08 |
| O=C1N[C@@H](Cc2c[nH]c3ccccc23)C(=O)N2CCC[C@@H]12 [Brevianamide F] | 1.05 |
| Nc1nc(O)c2[nH]nnc2n1 [8-Azaguanine] | 0.571 |
| COc1ccc(CNc2nc(N3CCC[C@H]3CO)ncc2C(=O)NCc2ncccn2)cc1Cl [Avanafil] | 0.966 |
| CCc1cnn2c(NCc3ccc[n+]([O-])c3)cc(N3CCCC[C@H]3CCO)nc12 [Dinaciclib] | 0.118 |
| O=C1C[C@@H](c2ccc(O)c(O)c2)Oc2cc(O)cc(O)c21 [Eriodictyol] | 1.04 |
| N#Cc1cnc(Nc2cc(NC[C@H]3CNCCO3)c(C(F)(F)F)cn2)cn1 | 1.07 |
| COc1cccc(OCCCN)c1-c1cc(Nc2cnc(C#N)cn2)n[nH]1 [Prexasertib dihydrochloride] | 0.169 |
| Cc1cc(O)c(C(=O)CCC(C)C)c(=O)o1 [Pogostone] | 1.04 |
| Cc1ccc(S(=O)(=O)Cc2nc(-c3ccc(C(=O)NCc4cccnc4)cc3)oc2C)cc1 | 0.875 |
| O=C(NCc1ccc(S(=O)(=O)c2cc(F)cc(F)c2)cc1)c1ccc2nccn2c1 | 0.117 |
| O=S(=O)(c1ccc(Cl)cc1)N1CCN(c2ccnc3cc(Cl)ccc23)CC1 | 1.08 |
| CCCCCCCCCCCCCCOc1ccc(C(=O)O)o1 | 1.05 |
| O=C(NCCN1CCOCC1)Nc1ccc(C(=O)/C=C/c2cccc(N3CCOCC3)n2)cc1 | 1.09 |
| CC(=O)c1cnc2ccc(-c3cc(Cl)c(O)c(Cl)c3)nc2c1N[C@H]1CC[C@H](CN(C)C)CC1 | 0.657 |
| O=C(NCCCNc1nc(Nc2cccc(CN3CCOCC3)c2)ncc1C1CC1)C1CCC1 | 0.937 |
| Nc1ccn([C@@H]2CS[C@H](CO)O2)c(=O)n1 [Lamivudine] | 1.21 |
| CC(=O)Nc1ccn([C@@H]2O[C@H](CO)[C@@H](O)[C@H]2O)c(=O)n1 [N4-Acetylcytidine] | 1.06 |
| Nc1ccn([C@@H]2O[C@H](CO)[C@@H](O)[C@@H]2O)c(=O)n1 [Cytarabine] | 0.12 |
| Nc1ccn([C@H]2C[C@H](O)[C@@H](CO)O2)c(=O)n1 [2'-Deoxycytidine monohydrate] | 1.07 |
| C[C@H](NP(=O)(OC[C@H]1O[C@@H](n2ccc(N)nc2=O)C(F)(F)[C@@H]1O)Oc1ccccc1)C(=O)OCc1ccccc1 (stereo partly drawn) [Acelarin] | 0.135 |
| Nc1ccn([C@@H]2O[C@H](CO)[C@@H](O)C2(F)F)c(=O)n1 [Gemcitabine HCl] | 0.121 |
| Nc1ccn([C@@H]2O[C@H](CO)[C@@H](O)C2(F)F)c(=O)n1 [Gemcitabine] | 0.0956 |
| Nc1ccn([C@@H]2O[C@H](CO)[C@@H](O)[C@H]2O)c(=O)n1 [Cytidine] | 0.915 |
| CCCC(CCC)C(=O)Nc1ccn([C@@H]2O[C@H](CO)[C@@H](O)C2(F)F)c(=O)n1 | 1.12 |
